According to PubChem BioAssay (NCI):
The panel holds about 79,000 compounds, 15% with a hit somewhere; the sample as a whole holds those more often. Calls of active or inactive are those of the source. Cut-off read from the data, not from the text of the source: active = growth inhibition above about 70%; inactive = the rest.

Experiment: NCI Yeast Anticancer Drug Screen. Data for the bub3 strain (AID 167)
Conditions: S. cerevisiae bub3 mutant strain, at 50.0 µM, active compounds read high
Procedure, shortened: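 Compounds were applied to a genetically altered yeast strain carrying a cell-cycle control defect. Growth inhibition was scored against vehicle-treated controls.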

| Structure (SMILES) | growth inhibition |
| --- | --- |
| C/C=C/C(=O)[O-].C/C=C/C(=O)[O-].N.N.N.N.[Co+3].[O-][Cl+3]([O-])([O-])[O-] | 7.3% (inactive) |
| CC1(C)C(=O)N(O)C(C)(C)N1N=O | 15.4% (inactive) |
| CC(=O)Oc1cccc(C#N)c1 | 6.65% (inactive) |
| COc1cc2c(cc1O)CNCC2c1ccc(O)c(C)c1 (stereo not given) | -11.4% (inactive) |
| [Se]=[Mo]=[Se] | -7.05% (inactive) |
| CCC(Br)(CC)C(=O)NC(N)=O | -10.8% (inactive) |
| O=Cc1ccccc1.[C-]#[O+].[C-]#[O+].[C-]#[O+].[Cr] | 11.1% (inactive) |
| Cc1ccc(SCC(CSCCO)OCn2cnc3c2NC(N)=NC32OCCO2)cc1 (stereo not given) | -12.3% (inactive) |
| C1=CC2CCC1C2 | -5.65% (inactive) |
| COc1ccc2c(c1)C1(C)CCN(C)CC(C1)C2O (stereo not given) | -1% (inactive) |
| CCOP(=O)(OCC)Oc1c(Cl)c(Cl)c(Cl)c(Cl)c1Cl | 23.9% (inactive) |
| CN(C)Cc1c[nH]c2ccc(F)cc12 | -11.8% (inactive) |
| CCCCCCCCCCOC(=O)c1ccccc1C(=O)OCCCCCCCCCC | -11.2% (inactive) |
| CN(C)C(=O)Oc1ccc(Cl)cc1Cl | -9.35% (inactive) |
| CC(=O)OC1CCC2(C)C(CC(=O)C3C2CCC2(C)C(OC(C)=O)CCC32)C1 (stereo not given) | -4.2% (inactive) |
| CCOP(=O)(OCC)C(C)(C)OC(=O)NC#N | -13.6% (inactive) |
| COC12C(COC(N)=O)C3=C(C(=O)C(C)=C(N4CC4)C3=O)N1CC1NC12 (stereo not given) | 88.8% (active) |
| CC(C)CCC1C(=O)NC(=O)NC1=O | -4.05% (inactive) |

| Structure (SMILES) | growth inhibition |
| --- | --- |
| CC(C)(C)NCC(COc1ccc([N+](=O)[O-])cc1)OP(c1ccccc1)c1ccccc1 (stereo not given) | 14.8% (inactive) |
| Fc1ccc(N=C=S)cc1 | -6.2% (inactive) |
| NCCCN1CCN(c2ccccc2)CC1 | -28.6% (inactive) |
| [Cl][Pt]([Cl])[Cl].[NH-]C1CN2CCC1CC2 (stereo not given) | 2.2% (inactive) |
| CC(C)N[C@@H]1CCC[C@H]1O | 4.05% (inactive) |
| CC[C@@]1(O)C(=O)OCc2c1cc1n(c2=O)Cc2cc3cc(OC)ccc3nc2-1 | 83.6% (active) |
| CC(=O)O[C@H]1CC[C@@]2(C)[C@H](CC[C@@H]3[C@@H]2CC[C@]2(C)[C@@H](c4ccc(=O)oc4)C[C@H]4O[C@]342)C1 | 8.45% (inactive) |
| CCCCCCCCCSCP(=O)(OCC)OCC | 99.5% (active) |
| [CH3][Sn]1([CH3])[O]CC(COc2cc(Cl)c(Cl)cc2Cl)[O]1 (stereo not given) | -10.1% (inactive) |
| CCCC(=O)OC1C(c2ccc(=O)oc2)C2(C)CCC3C(CCC4CC(OC(C)=O)CCC43C)C23OC13 (stereo not given) | -5.95% (inactive) |
| O=C(O)C(O)(Cl)c1cccs1 (stereo not given) | -7.15% (inactive) |
| CCOP(=O)(OCC)O/N=C(/c1ccccc1)C(C)C | -0.1% (inactive) |
| C[N+](C)(C)CC1CCc2ccccc2C1=O (stereo not given) | 40.5% (inactive) |
| CC(=O)[CH-]C(C)=O.CC(=O)[CH-]C(C)=O.CC(=O)[CH-]C(C)=O.CCC(=O)O.[Zn+2].[Zn] | -0.15% (inactive) |
| O=C(CCC1CCCCN1)Nc1ccc2c(c1)C(=O)c1ccc(NC(=O)CCN3CCCCC3)cc1C2=O (stereo not given) | -12.6% (inactive) |
| COc1ccc2c(c1)CCC1C2CCC2(C)C1CCC21CCNP(=O)(N(CCCl)CCCl)O1 (stereo not given) | 22.4% (inactive) |
| O=C(COc1cccc(Cl)c1Cl)Nc1ccc[n+](Cc2ccc(S(=O)(=O)F)cc2)c1 | 7.4% (inactive) |
| Cc1ccc(C)c(C(C)NC2=NCCO2)c1 (stereo not given) | -9.9% (inactive) |

Experiment: NCI Yeast Anticancer Drug Screen. Data for the mlh1 rad18 strain (AID 175)
Conditions: S. cerevisiae mlh1 rad18 strain growth inhibition; at 50.0 µM; active compounds read high
Procedure, shortened: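 Growth inhibition of the yeast strain was measured after compound exposure and expressed relative to vehicle-treated controls. The strain carries defined defects in DNA damage repair.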

| Structure (SMILES) | growth inhibition |
| --- | --- |
| C/C=C/C(=O)[O-].C/C=C/C(=O)[O-].N.N.N.N.[Co+3].[O-][Cl+3]([O-])([O-])[O-] | -3.5% (inactive) |
| CC1(C)C(=O)N(O)C(C)(C)N1N=O | 19.6% (inactive) |
| CC(=O)Oc1cccc(C#N)c1 | 5.05% (inactive) |
| COc1cc2c(cc1O)CNCC2c1ccc(O)c(C)c1 (stereo not given) | -4.7% (inactive) |
| [Se]=[Mo]=[Se] | -33.9% (inactive) |
| CCC(Br)(CC)C(=O)NC(N)=O | -6.05% (inactive) |
| O=Cc1ccccc1.[C-]#[O+].[C-]#[O+].[C-]#[O+].[Cr] | 15.8% (inactive) |
| Cc1ccc(SCC(CSCCO)OCn2cnc3c2NC(N)=NC32OCCO2)cc1 (stereo not given) | -56.9% (inactive) |
| C1=CC2CCC1C2 | 7.85% (inactive) |
| COc1ccc2c(c1)C1(C)CCN(C)CC(C1)C2O (stereo not given) | 23.2% (inactive) |
| CN1C2CCC1C(Br)C(=O)C2 (stereo not given) | -51.2% (inactive) |
| CCOP(=O)(OCC)Oc1c(Cl)c(Cl)c(Cl)c(Cl)c1Cl | 78.5% (active) |
| CN(C)Cc1c[nH]c2ccc(F)cc12 | -16.9% (inactive) |
| CCCCCCCCCCOC(=O)c1ccccc1C(=O)OCCCCCCCCCC | -24.6% (inactive) |
| CN(C)C(=O)Oc1ccc(Cl)cc1Cl | 32.6% (inactive) |
| CC(=O)OC1CCC2(C)C(CC(=O)C3C2CCC2(C)C(OC(C)=O)CCC32)C1 (stereo not given) | 2.15% (inactive) |
| CCOP(=O)(OCC)C(C)(C)OC(=O)NC#N | -28.8% (inactive) |
| COC12C(COC(N)=O)C3=C(C(=O)C(C)=C(N4CC4)C3=O)N1CC1NC12 (stereo not given) | 87.2% (active) |
| CC(C)CCC1C(=O)NC(=O)NC1=O | -1.15% (inactive) |
| CC(C)(C)NCC(COc1ccc([N+](=O)[O-])cc1)OP(c1ccccc1)c1ccccc1 (stereo not given) | 21.3% (inactive) |

| Structure (SMILES) | growth inhibition |
| --- | --- |
| Fc1ccc(N=C=S)cc1 | 2.2% (inactive) |
| NCCCN1CCN(c2ccccc2)CC1 | -39.5% (inactive) |
| [Cl][Pt]([Cl])[Cl].[NH-]C1CN2CCC1CC2 (stereo not given) | -7.55% (inactive) |
| CC(C)N[C@@H]1CCC[C@H]1O | -19.5% (inactive) |
| [Br][Sn]([Br])([CH2][Sn]([Br])([c]1ccccc1)[c]1ccccc1)[c]1ccccc1 | 81.7% (active) |
| CC(=O)O[C@H]1CC[C@@]2(C)[C@H](CC[C@@H]3[C@@H]2CC[C@]2(C)[C@@H](c4ccc(=O)oc4)C[C@H]4O[C@]342)C1 | 17.4% (inactive) |
| CCCCCCCCCSCP(=O)(OCC)OCC | 99.7% (active) |
| [CH3][Sn]1([CH3])[O]CC(COc2cc(Cl)c(Cl)cc2Cl)[O]1 (stereo not given) | 4.5% (inactive) |
| CCCC(=O)OC1C(c2ccc(=O)oc2)C2(C)CCC3C(CCC4CC(OC(C)=O)CCC43C)C23OC13 (stereo not given) | 0.2% (inactive) |
| COc1ccccc1NC1=NCCS1 | 15.4% (inactive) |
| O=C(O)C(O)(Cl)c1cccs1 (stereo not given) | 14.8% (inactive) |
| CCOP(=O)(OCC)O/N=C(/c1ccccc1)C(C)C | 2.4% (inactive) |
| Cc1ccc(S(=O)(=O)Nc2cc(C)cc(CCN)c2C)cc1 | -10.1% (inactive) |
| C[N+](C)(C)CC1CCc2ccccc2C1=O (stereo not given) | 91.4% (active) |
| CC(=O)[CH-]C(C)=O.CC(=O)[CH-]C(C)=O.CC(=O)[CH-]C(C)=O.CCC(=O)O.[Zn+2].[Zn] | -26.3% (inactive) |
| O=C(CCC1CCCCN1)Nc1ccc2c(c1)C(=O)c1ccc(NC(=O)CCN3CCCCC3)cc1C2=O (stereo not given) | 6.8% (inactive) |
| COc1ccc2c(c1)CCC1C2CCC2(C)C1CCC21CCNP(=O)(N(CCCl)CCCl)O1 (stereo not given) | 38.7% (inactive) |
| O=C(COc1cccc(Cl)c1Cl)Nc1ccc[n+](Cc2ccc(S(=O)(=O)F)cc2)c1 | 28.6% (inactive) |
| Cc1ccc(C)c(C(C)NC2=NCCO2)c1 (stereo not given) | 19% (inactive) |
